# Laboratory results as given in ChEMBL document CHEMBL3988442, “University of Dundee, Small-Polar-MMV Screening Library” (2021).
# For some assays here: Results with a measured potency or affinity are listed apart.
# What was measured:
# Design in all cases: scale not given: direction of the effect not stated beside the values
# [1] = target: Protein translocase subunit SecA (Escherichia coli (strain K12)) (UniProt P10408); test: Assay to Identify E. coli SecA ATPase Inhibitors; assay type: functional; conditions: 30 µM
# Protein translocase subunit SecA (Escherichia coli (strain K12)), sequence (P10408 whole entry): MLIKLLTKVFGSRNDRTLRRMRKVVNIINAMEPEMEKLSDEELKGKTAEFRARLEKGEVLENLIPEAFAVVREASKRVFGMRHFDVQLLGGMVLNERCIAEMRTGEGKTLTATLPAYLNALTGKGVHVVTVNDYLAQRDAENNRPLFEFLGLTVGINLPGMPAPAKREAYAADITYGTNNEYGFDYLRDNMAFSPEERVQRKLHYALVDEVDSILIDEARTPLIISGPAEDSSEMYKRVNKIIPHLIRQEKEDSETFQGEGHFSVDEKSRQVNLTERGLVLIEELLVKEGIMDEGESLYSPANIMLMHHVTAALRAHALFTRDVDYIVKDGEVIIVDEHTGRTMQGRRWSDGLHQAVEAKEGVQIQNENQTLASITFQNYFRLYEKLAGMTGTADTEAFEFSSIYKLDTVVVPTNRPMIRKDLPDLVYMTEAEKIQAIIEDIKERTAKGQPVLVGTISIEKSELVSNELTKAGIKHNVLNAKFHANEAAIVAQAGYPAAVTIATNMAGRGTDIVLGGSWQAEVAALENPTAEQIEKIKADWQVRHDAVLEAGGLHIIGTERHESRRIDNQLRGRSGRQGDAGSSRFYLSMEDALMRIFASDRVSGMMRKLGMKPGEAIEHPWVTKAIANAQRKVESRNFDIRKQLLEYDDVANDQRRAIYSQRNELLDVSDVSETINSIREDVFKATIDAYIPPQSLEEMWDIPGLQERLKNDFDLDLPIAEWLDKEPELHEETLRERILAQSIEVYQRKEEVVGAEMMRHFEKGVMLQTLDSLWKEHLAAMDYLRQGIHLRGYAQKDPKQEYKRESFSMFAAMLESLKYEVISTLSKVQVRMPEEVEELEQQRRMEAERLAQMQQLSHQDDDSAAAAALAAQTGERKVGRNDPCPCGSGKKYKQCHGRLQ
# [2] = target: T1, Ubiquitin-activating enzyme e1, putative (Leishmania donovani (strain BPK282A1)) (UniProt E9BSI1); test: Leishmania donovani Ubiquitin Activating Enzyme (LdE1); assay type: functional; conditions: 30 µM
# T1 sequence (whole entry): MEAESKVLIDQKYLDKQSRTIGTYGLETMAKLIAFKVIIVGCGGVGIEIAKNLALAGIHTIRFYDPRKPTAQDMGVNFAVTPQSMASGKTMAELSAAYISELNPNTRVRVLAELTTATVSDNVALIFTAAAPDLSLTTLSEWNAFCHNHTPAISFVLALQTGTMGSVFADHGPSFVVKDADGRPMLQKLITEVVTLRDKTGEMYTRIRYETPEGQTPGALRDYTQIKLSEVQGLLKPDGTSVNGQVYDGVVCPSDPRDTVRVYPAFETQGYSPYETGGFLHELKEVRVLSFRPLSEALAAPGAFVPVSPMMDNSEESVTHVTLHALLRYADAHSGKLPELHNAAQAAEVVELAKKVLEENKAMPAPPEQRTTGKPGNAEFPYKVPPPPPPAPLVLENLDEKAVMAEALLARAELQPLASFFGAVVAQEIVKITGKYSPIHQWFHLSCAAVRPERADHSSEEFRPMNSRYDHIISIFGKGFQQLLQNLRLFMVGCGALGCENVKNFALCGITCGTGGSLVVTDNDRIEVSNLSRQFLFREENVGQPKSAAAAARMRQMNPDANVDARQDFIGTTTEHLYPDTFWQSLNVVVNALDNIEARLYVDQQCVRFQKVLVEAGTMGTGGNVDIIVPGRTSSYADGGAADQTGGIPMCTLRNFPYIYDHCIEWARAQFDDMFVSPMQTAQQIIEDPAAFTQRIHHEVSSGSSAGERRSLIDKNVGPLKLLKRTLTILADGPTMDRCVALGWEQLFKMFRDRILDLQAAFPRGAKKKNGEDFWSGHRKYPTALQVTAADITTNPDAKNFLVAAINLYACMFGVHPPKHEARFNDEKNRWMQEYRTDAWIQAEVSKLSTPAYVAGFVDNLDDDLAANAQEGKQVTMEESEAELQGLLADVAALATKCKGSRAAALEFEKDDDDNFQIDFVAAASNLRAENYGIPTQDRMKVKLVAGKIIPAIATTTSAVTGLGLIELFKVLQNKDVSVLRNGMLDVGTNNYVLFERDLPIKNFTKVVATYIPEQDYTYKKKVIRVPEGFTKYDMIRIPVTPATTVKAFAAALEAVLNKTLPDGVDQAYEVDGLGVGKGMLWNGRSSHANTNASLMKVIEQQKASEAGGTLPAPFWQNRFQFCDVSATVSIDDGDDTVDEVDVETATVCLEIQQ
# [3] = target: AMP-activated protein kinase, AMPK (Homo sapiens) (UniProt P54646+O43741+P54619+Q9UGJ0+Q9Y478+Q13131+Q9UGI9); test: AMP-dependent Kinase enzyme assay. An in vitro enzyme assay that detects ADP turnover that is directly proportional to AMPK activity. This uses naive AMPK that is activated during the assay with MK-8722; assay type: functional; conditions: 30 µM
# [4] = target: Sialic acid-binding Ig-like lectin 9 (Homo sapiens) (UniProt Q9Y336); test: Hs-Siglec9 ALPHAscreen SOP 20170721; conditions: 10 µM
# Sialic acid-binding Ig-like lectin 9 (Homo sapiens), sequence (Q9Y336 whole entry): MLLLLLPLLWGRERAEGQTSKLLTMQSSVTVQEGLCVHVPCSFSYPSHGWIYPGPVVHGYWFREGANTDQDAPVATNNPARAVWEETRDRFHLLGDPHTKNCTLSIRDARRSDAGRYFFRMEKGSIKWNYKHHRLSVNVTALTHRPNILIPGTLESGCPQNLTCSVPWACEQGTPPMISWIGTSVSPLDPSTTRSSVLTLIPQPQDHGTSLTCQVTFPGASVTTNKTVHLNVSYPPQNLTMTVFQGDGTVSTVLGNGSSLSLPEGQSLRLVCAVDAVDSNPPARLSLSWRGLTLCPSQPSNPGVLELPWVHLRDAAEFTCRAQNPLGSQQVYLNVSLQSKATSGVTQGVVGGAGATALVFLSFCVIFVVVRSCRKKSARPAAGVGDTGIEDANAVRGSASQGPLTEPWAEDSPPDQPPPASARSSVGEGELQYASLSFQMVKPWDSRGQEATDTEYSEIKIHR
# [5] = tested on: Trypanosoma cruzi; test: Trypanosoma cruzi phosphomannomutase and mannose-1-phosphate guanylyltransferase assay; assay type: functional; conditions: 10 µM
# [6] = target: T2, Arginase-2, mitochondrial (Homo sapiens) (UniProt P78540); test: in vitro enzyme assay to detect the production of urea directly proportional to the activity of Arginase II; assay type: functional; conditions: 33.3 µM; note: in the data most compounds retested in dose-response had high values
# T2 sequence (whole entry): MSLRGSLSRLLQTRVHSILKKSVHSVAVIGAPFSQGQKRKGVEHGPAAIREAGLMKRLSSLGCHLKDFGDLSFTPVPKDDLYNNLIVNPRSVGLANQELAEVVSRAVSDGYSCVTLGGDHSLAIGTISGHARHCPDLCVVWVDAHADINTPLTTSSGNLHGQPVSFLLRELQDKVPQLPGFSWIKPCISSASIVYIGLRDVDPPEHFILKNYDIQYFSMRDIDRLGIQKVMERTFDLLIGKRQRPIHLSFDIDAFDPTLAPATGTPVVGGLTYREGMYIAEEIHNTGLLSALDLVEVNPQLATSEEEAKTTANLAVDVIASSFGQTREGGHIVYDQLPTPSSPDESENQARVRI
# [7] = target: T3, Proteasome subunit beta (Trypanosoma cruzi) (UniProt O96673); test: Trypanosoma cruzi proteasome chymotrypsin-like activity (TcProtChymo) assay.; note: in the data most compounds retested in dose-response had high values; assay type: functional; conditions: 9.37 µM
# T3 sequence (whole entry): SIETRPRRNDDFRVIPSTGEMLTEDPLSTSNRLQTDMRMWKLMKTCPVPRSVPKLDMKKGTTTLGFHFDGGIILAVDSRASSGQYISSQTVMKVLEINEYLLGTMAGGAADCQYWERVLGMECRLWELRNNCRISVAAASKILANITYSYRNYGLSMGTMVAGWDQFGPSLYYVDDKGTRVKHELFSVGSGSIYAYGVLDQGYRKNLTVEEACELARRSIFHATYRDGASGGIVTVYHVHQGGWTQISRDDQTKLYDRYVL
# [8] = organism: Homo sapiens; test: To identify inhibition of the IFN signalling (Jak-Stat) pathway via expression of an eGFP reporter gene under the control of an IFN-stimulated response element (ISRE) containing MxA promoter.; assay type: functional; conditions: 30 µM
# [9] = target: T4, Tyrosyl-tRNA synthetase, putative (Trypanosoma cruzi (strain CL Brener)) (UniProt Q4DSP6); test: Trypanosoma cruzi tyrosyl tRNA synthetase (TcYRS) _High Tyrosine SOP; assay type: functional; conditions: 30 µM; note: in the data most compounds retested in dose-response had high values
# T4 sequence (whole entry): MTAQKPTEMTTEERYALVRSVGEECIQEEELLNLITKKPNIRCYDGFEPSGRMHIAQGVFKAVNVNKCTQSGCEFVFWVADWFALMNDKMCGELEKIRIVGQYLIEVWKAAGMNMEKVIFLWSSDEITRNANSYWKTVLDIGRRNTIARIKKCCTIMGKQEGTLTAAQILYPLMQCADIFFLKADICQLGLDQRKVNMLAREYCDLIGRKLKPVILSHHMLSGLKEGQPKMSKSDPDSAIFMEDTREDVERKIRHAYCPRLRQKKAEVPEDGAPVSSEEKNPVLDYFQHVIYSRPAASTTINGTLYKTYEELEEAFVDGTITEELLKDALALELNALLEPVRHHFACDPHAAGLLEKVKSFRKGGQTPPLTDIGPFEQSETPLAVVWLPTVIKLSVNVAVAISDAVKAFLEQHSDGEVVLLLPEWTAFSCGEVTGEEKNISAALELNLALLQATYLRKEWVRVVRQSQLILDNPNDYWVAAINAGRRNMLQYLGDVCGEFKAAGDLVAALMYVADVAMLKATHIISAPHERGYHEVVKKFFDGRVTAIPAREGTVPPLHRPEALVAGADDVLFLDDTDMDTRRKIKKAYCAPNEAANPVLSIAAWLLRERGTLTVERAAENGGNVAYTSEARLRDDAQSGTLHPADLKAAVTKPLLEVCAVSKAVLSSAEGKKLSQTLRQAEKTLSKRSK
# [10] = target: T4, Tyrosyl-tRNA synthetase, putative (Trypanosoma cruzi (strain CL Brener)); test: Trypanosoma cruzi tyrosyl tRNA synthetase (TcYRS) SOP; assay type: functional; conditions: 30 µM
# [11] = target: Chromo domain-containing protein 1 (Saccharomyces cerevisiae (strain ATCC 204508 / S288c) (Baker's yeast)) (UniProt P32657); test: ScCHD-1 Enzyme Inhibition Assay; assay type: functional; conditions: 30 µM; note: in the data most compounds retested in dose-response had high values
# Chromo domain-containing protein 1 (Saccharomyces cerevisiae (strain ATCC 204508 / S288c) (Baker's yeast)), sequence (P32657 whole entry, the tested form may be a part): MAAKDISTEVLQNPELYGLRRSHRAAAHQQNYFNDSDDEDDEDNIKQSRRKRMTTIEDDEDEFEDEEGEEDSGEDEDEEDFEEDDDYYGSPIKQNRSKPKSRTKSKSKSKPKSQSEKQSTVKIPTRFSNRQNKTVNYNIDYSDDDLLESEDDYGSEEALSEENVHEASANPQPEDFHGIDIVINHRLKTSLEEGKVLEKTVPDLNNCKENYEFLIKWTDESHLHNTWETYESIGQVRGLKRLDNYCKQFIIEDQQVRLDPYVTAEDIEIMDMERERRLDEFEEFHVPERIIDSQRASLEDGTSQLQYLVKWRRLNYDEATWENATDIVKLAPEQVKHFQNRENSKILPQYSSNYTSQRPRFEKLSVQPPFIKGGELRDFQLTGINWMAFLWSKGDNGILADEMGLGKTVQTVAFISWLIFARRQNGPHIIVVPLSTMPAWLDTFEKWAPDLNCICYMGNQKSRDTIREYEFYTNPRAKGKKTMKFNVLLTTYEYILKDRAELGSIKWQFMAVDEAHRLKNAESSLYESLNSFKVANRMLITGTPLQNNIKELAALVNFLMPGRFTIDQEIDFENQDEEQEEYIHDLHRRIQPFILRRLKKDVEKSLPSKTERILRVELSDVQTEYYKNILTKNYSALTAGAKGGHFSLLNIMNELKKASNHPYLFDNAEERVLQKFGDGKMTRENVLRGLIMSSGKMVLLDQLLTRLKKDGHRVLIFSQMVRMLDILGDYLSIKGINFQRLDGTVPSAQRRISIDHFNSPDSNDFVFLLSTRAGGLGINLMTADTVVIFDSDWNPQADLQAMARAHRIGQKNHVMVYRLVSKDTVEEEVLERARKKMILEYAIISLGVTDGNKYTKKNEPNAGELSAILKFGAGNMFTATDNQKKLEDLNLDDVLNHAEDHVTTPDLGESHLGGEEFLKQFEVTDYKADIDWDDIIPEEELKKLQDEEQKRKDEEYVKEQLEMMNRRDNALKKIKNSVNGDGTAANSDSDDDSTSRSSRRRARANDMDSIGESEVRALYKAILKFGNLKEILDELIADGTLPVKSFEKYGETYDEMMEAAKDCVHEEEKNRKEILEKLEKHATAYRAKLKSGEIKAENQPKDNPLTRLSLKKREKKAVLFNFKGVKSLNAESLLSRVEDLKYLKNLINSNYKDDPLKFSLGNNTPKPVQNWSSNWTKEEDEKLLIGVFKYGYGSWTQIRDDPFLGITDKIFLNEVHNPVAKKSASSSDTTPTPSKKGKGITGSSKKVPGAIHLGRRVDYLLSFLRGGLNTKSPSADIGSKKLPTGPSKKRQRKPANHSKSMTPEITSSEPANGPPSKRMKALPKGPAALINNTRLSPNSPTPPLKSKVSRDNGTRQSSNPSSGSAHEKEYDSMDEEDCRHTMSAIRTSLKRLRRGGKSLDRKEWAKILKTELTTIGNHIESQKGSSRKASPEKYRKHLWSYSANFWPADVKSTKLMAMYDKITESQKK
Structure (SMILES),Percent Effect [1] [%],Percent Effect [2] [%],Percent Effect [3] [%],Percent Effect [4] [%],Percent Effect [5] [%],Percent Effect [6] [%],Percent Effect [7] [%],Percent Effect [8] [%],Percent Effect [9] [%],Percent Effect [10] [%],Percent Effect [11] [%]
Cc1cc(C)n(CC2CCCN2C(=O)c2ccc3[nH]nnc3c2)n1 (configuration not stated),-4.12,5.48,5.75,0.134,-2.35,5.46,14.4,4.89,1.07,10,-3.11
O=C(NCCOc1ncc(Cl)cc1Cl)c1ccncc1F,-4.54,2.7,2.46,-3.73,5.08,-2.08,17.8,8.71,5.94,8.54,-7.35
COc1nc(C)c(C(=O)N(C)Cc2nc(-c3ccccn3)no2)s1,-2.52,13.3,-11.2,4.23,4.97,-3.65,18.3,-0.294,6.01,13.6,-0.207
COc1ccc(OCc2sc(C3(O)CCCNCC3)nc2C)cc1 (configuration not stated),-4.47,9.46,3.29,4.34,-1.58,3.48,4.52,2.06,3.23,6.49,-17.3
Cc1cc(CN2CC[C@H]3C[C@H](C(=O)N4CCC(C)CC4)O[C@H]3C2)no1,-3.17,10.8,0.505,-2.16,-1.07,2.87,22.5,-12.1,0,12.8,-2.88
Cc1nccn1CC1CCCN1S(=O)(=O)Cc1ccccc1F (configuration not stated),-5.1,22.8,1.28,-4.39,-1.79,1.14,2.05,13.2,4.43,21.5,-7.01
COCc1cccc(C(=O)N2CCCCC2c2nccs2)c1 (configuration not stated),-2.42,-2.7,-6.81,-4.58,5.75,2.81,7.75,-4.26,3.45,3.7,-4.87
Cn1cc(C(=O)N2CC[C@@H]3[C@@H]2CCN3Cc2cccc(F)c2)cn1,-5,8.11,1.6,-0.0749,0.88,4.14,9.96,-2.6,0,10.3,1.12
Cc1cnn(C2CCCN(C(=O)CCCOc3cccc(F)c3)C2)c1 (configuration not stated),-4.89,-1.27,42.4,2.93,0.513,4.52,0,3.38,-3.12,-5.06,-28.9
c1ccc(N2CCOC3(CCCN(c4nncs4)C3)C2)nc1 (configuration not stated),-3.17,7.79,3.64,2.14,-1.28,3.23,14.4,-6.63,3.17,8.97,-7.1
CN(C)C(=O)CN1CCCCC1c1nc(N)ncc1-c1cccc(F)c1 (configuration not stated),-4.39,21.3,1.75,-10.4,5.12,-4.43,17.9,6.49,4.25,14.1,-4.14
O=C(NCC1CC1)C1CN(C(=O)c2cccs2)CC12CCOCC2 (configuration not stated),-8.31,16,2.41,3.43,0.579,-52.5,4.62,-9.4,5.21,-47.5,-5.08
Cn1cc(CN2CCOC3(CCCN(C(=O)c4ccco4)C3)C2)cn1 (configuration not stated),-4.16,13,-1.39,4.5,8.95,-8.28,5.49,1.45,3.23,8.64,-6.46
Cc1nc(C)n(CC2CN(Cc3cccc(C#N)c3)CCO2)n1 (configuration not stated),-0.461,13.5,-1.52,2.34,2.74,0.802,14.6,0.861,-10.3,18.5,-3.18
O=C(c1ccc(O)cc1)N1CCN(C(=O)c2ccc3c(c2)COC3)CC1,-4.15,10.1,-4.98,13.3,-1.98,-2.66,4.01,-19.9,4.43,8.86,-6.29
O=S(=O)(Nc1cnn(C2CCOCC2)c1)c1ccc(F)c(F)c1,-2.82,-2.6,-3.09,9.32,-5.03,-8.39,8.01,-0.875,-1.06,3.85,-2.49
CCS(=O)(=O)CC(=O)NC(c1ccc(F)cc1)C1CCCC1 (configuration not stated),-5.43,0,132,2.49,-4.58,-2.37,17,6.16,3.19,5.2,-4.36
N#CC1(C(=O)N2CCN(Cc3cscn3)CC2)CCCC1,-4.16,10.1,-7.12,-4.28,-8.78,2.66,3.19,29.4,0.493,1.27,-7.41
N#Cc1ccc(C(=O)N2CC[C@H]3[C@@H]2CCC(=O)N3c2cccnc2)cc1,-4.52,13.5,3.21,-7.6,-2.44,3.5,18.3,-4.58,1.08,12.8,-4.36
Cn1c(CC2CCS(=O)(=O)C2)nnc1SCCOc1ccccc1F (configuration not stated),-0.675,2.7,2.63,12.8,2.64,30.5,2.15,-9.3,-2.15,6.17,-9.15
Cc1n[nH]c(C)c1NC(=O)CN1CCn2c(nnc2C(C)C)C1,-0.613,2.6,7.19,2.99,2.06,2.74,5.42,-7.56,0,0,-16.6
O=C(c1cccc(OC2CCCC2)c1)N1CCCC(n2cncn2)C1 (configuration not stated),-4.01,5.41,12.1,4.98,5.57,-5.61,-3.06,21.5,7.39,13.6,-11.7
